In PubChem BioAssay (NCI):
Compounds without any hit were thinned out: in the full panel of roughly 83,000, 20% have a hit.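 The endpoint reported here, percent growth, reads 100 for growth as untreated, 0 for no net growth and -100 for all cells dead.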 Unmarked numbers belong to inactive results. Active and inactive are the calls of the source. How the source made its calls: active means growth percent below 10; inactive means the rest.

tested on: SF-268 CNS; test: NCI-60 one-dose screen, 48 h (100 = growth as untreated, 0 = no growth, -100 = all killed); settings: 10 µM

| SMILES | growth |
| --- | --- |
| O=C(c1ccc([N+](=O)[O-])c([N+](=O)[O-])c1O)n1[nH]c(=O)c2ccccc2c1=O | 76.9% |
| Cc1ccc(-c2cc(-c3cc4ccccc4nc3Cl)[nH]c(=S)n2)cc1 | 77.8% |
| COc1ccc2nc(Cl)c(-c3cc(-c4ccccc4)nc(=O)[nH]3)cc2c1 | 60.2% |
| O=C(NO)c1ccc(CNc2nc(-c3ccccc3)c3ccccc3n2)cc1 | 7.8% (active) |
| Cc1ccc(NC(=O)c2ccc(-n3c(=O)[nH]c4ccccc4c3=O)cc2)cc1 | 84.4% |
| Nc1nc(-c2ccccc2)cc(-c2cc3ccccc3nc2Cl)n1 | 88.3% |
| C=C1CC[C@H](C(=C)C)[C@H]2C=C(C)C(=O)C3=C(C(=O)[C@@](C)(O)C3)[C@H]12 | -50.1% (active) |
| Cc1cccc2cc(-c3cc(-c4ccccc4)nc(=O)[nH]3)c(Cl)nc12 | 96.3% |
| Cc1ccc(C(C)C)cc1NC(=O)c1ccccc1O | 55.2% |
| O=C(Nc1ccccc1)Nc1nc2ccccc2s1 | 111% |
| NC1=NC(c2ccccc2Cl)N=C(Nc2nn[nH]n2)N1 (stereo not given) | 101% |
| C=C(C)[C@@H]1CC[C@]2(C)[C@H](CC=C3[C@@H]4CC(C)(C)CC[C@]4(C(=O)N4CCOCC4)CC[C@]32C)[C@@]1(C)CCCN | -76% (active) |
| Cc1ccc(-c2cc(-c3cc4ccccc4nc3Cl)[nH]c(=O)n2)cc1 | 6.42% (active) |
| O=C1Nc2cc(Cl)ccc2/C1=C/c1cccc(OCc2ccccc2)c1 | -11.4% (active) |
| O=C1Nc2ccc(Cl)cc2/C1=C/c1cccc(OCc2ccccc2)c1 | 28.5% |
| O=C1Nc2ccc(Cl)cc2/C1=C/c1ccc(OCc2ccc(Br)cc2F)cc1 | 20.3% |
| O=c1[nH]n(C(=S)N/N=C/c2ccc(F)cc2)c(=O)c2ccccc12 | 104% |
| O=C1Nc2cc(Cl)ccc2/C1=C/c1ccc(OCc2ccc(Br)cc2F)cc1 | -25.9% (active) |
| CN1CCc2c(sc3ncnc(N/N=C/c4cn(-c5ccccc5)nc4-c4ccc(Br)cc4)c23)C1 | 67.2% |
| COc1ccc(C=CC(=O)c2ccc(-n3c(C)nc4c(cnn4-c4ccccc4)c3=O)cc2)cc1 | 92.4% |
| O=C1Nc2cc(Cl)ccc2/C1=C/c1cccc(OCc2ccc(Br)cc2F)c1 | 9.99% (active) |
| O=C1Nc2ccc(F)cc2/C1=C/c1cccc(OCc2ccccc2)c1 | 29.9% |
| O=C(CSc1ccc(-c2ccc(Cl)cc2)nn1)Nc1ccc(Cl)c(C(F)(F)F)c1 | 73.7% |

tested on: SF-295 CNS; test: as above; settings: 10 µM

| SMILES | growth |
| --- | --- |
| Cc1cccc2cc(-c3cc(-c4ccccc4)nc(=S)[nH]3)c(Cl)nc12 | 64.7% |
| Cc1ccc(/C=C(\C#N)n2nnc3c(F)cccc32)cc1 | 16% |
| COc1ccc2nc(Cl)c(-c3cc(-c4ccccc4)nc(=S)[nH]3)cc2c1 | 50.9% |
| Cc1ccc(C(=O)Nc2ccc(-n3c(C)nc4c(cnn4-c4ccccc4)c3=O)cc2)cc1 | 50.6% |
| Cc1ccc(-c2ccc(SCC(=O)Nc3ccc(Cl)c(C(F)(F)F)c3)nn2)cc1 | 13.2% |
| O=C(COc1ccc(NC(=O)Nc2ccc(Cl)cc2)cc1)N=Nc1c(O)[nH]c2ccc([N+](=O)[O-])cc12 | 87.3% |
| Cc1nn(-c2ccccc2)c2ncn(CC(=O)N/N=C/c3c[nH]c4ccccc34)c(=O)c12 | 88.7% |
| S=c1nc(-c2ccccc2)cc(-c2cc3ccccc3nc2Cl)[nH]1 | 55.8% |
| Cc1ccc(C(=O)NCCCNc2nc(Nc3ccc(N4CCN(C)CC4)cc3)nc3ccsc23)cc1 | 44.8% |
| COc1ccc2nc(Cl)c(-c3cc(-c4ccccc4)nc(N)n3)cc2c1 | 30.4% |
| COc1cc(Cn2c(C(F)(F)F)cc3c(Cl)ncnc32)ccn1 | 95% |
| O=C1CCC(N2Cc3c(NCc4ccc(-c5ccccc5)cc4)cccc3C2=O)C(=O)N1 (stereo not given) | 81.9% |
| O=c1nc(-c2ccccc2)cc(-c2cc3ccccc3nc2Cl)[nH]1 | 42.2% |
| Cc1nc2c(cnn2-c2ccccc2)c(=O)n1-c1ccc(NC(=O)c2ccc(F)cc2)cc1 | 39.6% |
| O=C(c1ccc([N+](=O)[O-])c([N+](=O)[O-])c1O)n1[nH]c(=O)c2ccccc2c1=O | 90.9% |
| Cc1ccc(-c2cc(-c3cc4ccccc4nc3Cl)[nH]c(=S)n2)cc1 | 45.1% |
| COc1ccc2nc(Cl)c(-c3cc(-c4ccccc4)nc(=O)[nH]3)cc2c1 | 64.4% |
| O=C(NO)c1ccc(CNc2nc(-c3ccccc3)c3ccccc3n2)cc1 | -49% (active) |
| Cc1ccc(NC(=O)c2ccc(-n3c(=O)[nH]c4ccccc4c3=O)cc2)cc1 | 91.9% |

| SMILES | growth |
| --- | --- |
| Nc1nc(-c2ccccc2)cc(-c2cc3ccccc3nc2Cl)n1 | 78.6% |
| C=C1CC[C@H](C(=C)C)[C@H]2C=C(C)C(=O)C3=C(C(=O)[C@@](C)(O)C3)[C@H]12 | -86.4% (active) |
| Cc1cccc2cc(-c3cc(-c4ccccc4)nc(=O)[nH]3)c(Cl)nc12 | 76% |
| Cc1ccc(C(C)C)cc1NC(=O)c1ccccc1O | 61.8% |
| O=C(Nc1ccccc1)Nc1nc2ccccc2s1 | 82.3% |
| NC1=NC(c2ccccc2Cl)N=C(Nc2nn[nH]n2)N1 (stereo not given) | 101% |
| C=C(C)[C@@H]1CC[C@]2(C)[C@H](CC=C3[C@@H]4CC(C)(C)CC[C@]4(C(=O)N4CCOCC4)CC[C@]32C)[C@@]1(C)CCCN | -87.4% (active) |
| Cc1ccc(-c2cc(-c3cc4ccccc4nc3Cl)[nH]c(=O)n2)cc1 | 16.2% |
| O=C1Nc2cc(Cl)ccc2/C1=C/c1cccc(OCc2ccccc2)c1 | 1.81% (active) |
| O=C1Nc2ccc(Cl)cc2/C1=C/c1cccc(OCc2ccccc2)c1 | 31.7% |
| O=C1Nc2ccc(Cl)cc2/C1=C/c1ccc(OCc2ccc(Br)cc2F)cc1 | 22% |
| O=c1[nH]n(C(=S)N/N=C/c2ccc(F)cc2)c(=O)c2ccccc12 | 74.4% |
| O=C1Nc2cc(Cl)ccc2/C1=C/c1ccc(OCc2ccc(Br)cc2F)cc1 | -94.9% (active) |
| CN1CCc2c(sc3ncnc(N/N=C/c4cn(-c5ccccc5)nc4-c4ccc(Br)cc4)c23)C1 | 72.9% |
| COc1ccc(C=CC(=O)c2ccc(-n3c(C)nc4c(cnn4-c4ccccc4)c3=O)cc2)cc1 | 65.6% |
| O=C1Nc2cc(Cl)ccc2/C1=C/c1cccc(OCc2ccc(Br)cc2F)c1 | 5.06% (active) |
| O=C1Nc2ccc(F)cc2/C1=C/c1cccc(OCc2ccccc2)c1 | 35.4% |
| O=C(CSc1ccc(-c2ccc(Cl)cc2)nn1)Nc1ccc(Cl)c(C(F)(F)F)c1 | 56.3% |
